From PubChem
CYP2C19 act: activators of human cytochrome P450 2C19; P33261; recombinant CYP2C19, luciferin-H EGE luminescence; stronger effect = higher value; 0 = fully inhibited enzyme, 1 = untreated enzyme; activation factor at 5 µM; 96,000 tested, under 10 active; AID 1025;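 active means activation factor of at least 2 at 5 µM in the primary screen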;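 further: 0 = wells with 2.5 mM tranylcypromine and 1 = vehicle-only wells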
CYP2C9 activ: CYP2C9 (human) activation | recombinant CYP2C9, luciferin-H conversion, luminescence; stronger effect = higher value; factor 1 = untreated enzyme, 0 = blocked | activation factor at 5 µM | 1.4% of 96,000 active | AID 1024;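 active means activation factor of 2 or more for CYP2C9 at a 5 µM dose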;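 further: 0 = sulfaphenazole-blocked wells and 1 = vehicle-only wells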
Target sequence (P11712 whole entry, looked up): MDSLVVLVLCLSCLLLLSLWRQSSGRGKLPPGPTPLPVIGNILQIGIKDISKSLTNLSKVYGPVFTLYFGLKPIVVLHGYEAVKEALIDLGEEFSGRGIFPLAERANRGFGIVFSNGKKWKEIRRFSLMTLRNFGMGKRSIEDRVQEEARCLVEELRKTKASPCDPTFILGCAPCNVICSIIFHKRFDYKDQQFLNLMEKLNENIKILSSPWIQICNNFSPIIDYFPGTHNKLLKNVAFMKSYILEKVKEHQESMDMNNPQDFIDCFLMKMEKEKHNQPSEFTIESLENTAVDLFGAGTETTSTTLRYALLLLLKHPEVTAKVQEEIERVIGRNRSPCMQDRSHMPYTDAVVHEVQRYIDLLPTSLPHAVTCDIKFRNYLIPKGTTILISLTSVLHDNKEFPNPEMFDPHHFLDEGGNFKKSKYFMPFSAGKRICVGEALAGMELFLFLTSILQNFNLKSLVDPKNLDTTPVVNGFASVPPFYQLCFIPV
PTK2B oligo ant: antagonists of human Pyk2 oligomerization. Q293 cells, Pyk2 FERM NanoBiT luminescence; stronger effect = lower value. z-score (the deposit names both 25 µM and 10 µM). 0.83% of 99,000 active. AID 1347419;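 active means Z-score of -3 or lower, scaled per plate to the spread of control and sample wells; inactive means z-score above -3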;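 further: negative z-score means lost luminescence so less FERM oligomerization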
CYP2C19 inhib: human CYP2C19 inhibition; CYP2C19 Supersomes, luciferin-H EGE luminescence, 30 min; inhibition, % at 5 µM; 21% of 96,000 active; AID 778;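 active means CYP2C19 inhibition above a set limit at 5 µM in the primary screen, cut at about 50% in these data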;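 further: plate controls were negative control wells for no effect and 2.5 mM tranylcypromine positive control for full effect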
CYP2C9 inhib: blocks human cytochrome P450 2C9; P11712; CYP2C9 Supersomes, luciferin-H conversion, luminescence; inhibition, % at 5 µM; 20% of 96,000 active; AID 777;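 active means blocking of liver enzyme CYP2C9 beyond about 50% at 5 µM, limit read from the data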
* = called active by the depositor; . = no result given. Sampled rows, rich in hits. Any-hit rate of the full collection: about 28%.

SMILES	CYP2C19 act	CYP2C9 activ	PTK2B oligo ant	CYP2C19 inhib	CYP2C9 inhib
COc1ccc(CNC(=O)CN2CCC(C(=O)c3ccc(OC)cc3)CC2)cc1	0.4	0.3	0.17	63*	70*
COC(=O)c1cc(CN2CCN(c3ccccc3C)CC2)ccc1O	0.6	0.5	-0.58	41	51*
CC(C)CN(CC(C)C)S(=O)(=O)N1CCC(C(=O)NC2CCCCCCC2)CC1	1	0.9	0.45	3	9
COC(=O)c1cc(S(=O)(=O)n2nc(C)c(Br)c2C)c(Cl)cc1Cl	0.3	0.7	0.9	73*	27
COC(=O)c1nn(-c2ccccc2)c(Cl)c1/C=N/OCc1ccc(Cl)cc1Cl	0.7	0.3	0.59	29	67*
CC(C)N(Cc1nc(-c2ccccc2)no1)C(=O)CN(C)S(=O)(=O)c1ccc(Br)cc1	0.5	0.4	1.2	52*	58*
COCCCNS(=O)(=O)c1ccc(OC)c(Cl)c1Cl	0.1	3.7*	-0.39	88*	-268
NC(=O)c1ccc([N+](=O)[O-])cc1SCc1ccccc1	0.7	0.8	0.58	29	24
Cc1cc(C)nc(SCCCn2c(=O)[nH]c3ccccc32)n1	0	1.4	0.13	97*	-39
Cc1ccc(C)c(N(C)C(=O)COc2cc(=O)n(C)c3ccccc23)c1	0.7	0.6	.	34	35
COc1cc(S(=O)(=O)NCC2COCCO2)ccc1-n1cnnn1 (stereo not drawn)	0.7	0.9	0.24	28	8
C(=C1/CCCC2=C1Nc1ncnn1C2c1ccccc1)/c1ccccc1 (stereo not drawn)	0.5	0.7	.	49	25
COc1ccc(C(=O)CSc2nnc(C3CCCCC3)n2N)c(OC)c1	0.8	1.2	-2.2	16	-20
CN(C)c1cccc(C(=O)OCC(=O)NCC2CCCO2)c1 (stereo not drawn)	0.3	2.6*	-0.56	67*	-161
CCN(CC)S(=O)(=O)c1ccc(N2CCOCC2)c(NC(=O)C(=O)c2c(-c3ccccc3)cc3ccccn23)c1	0.7	0.1	-0.5	29	86*
O=C(NC1CCCC1)C1CCN(S(=O)(=O)c2cccc3cccnc23)CC1	0.8	3.1*	1.1	22	-213
Cc1nc(SCC(=O)O)c2oc3ccccc3c2n1	1	1.1	1.6	0	-6
O=C(O)CSc1ncnc2sc3c(c12)CCC3	1	0.9	-0.99	-4	6
Cn1c(=O)c2c(-c3ccc(C(C)(C)C)cc3)n(N3CCOCC3)cc2n(C)c1=O	0.9	1.1	1.2	9	-8
N#Cc1c(Nc2ccccc2)c(C=NCCN2CCOCC2)c[nH]c1=O	0.3	0.9	0.47	73*	14
CCOc1ccc(NC(=O)Cn2cc(C(=O)c3ccco3)c3ccccc32)cc1	1	0.9	-1.6	-2	11
CC(C)(C)c1[nH]nc2c1C(Cc1ccccc1)C(C#N)=C(N)O2 (stereo not drawn)	0.3	0.4	0.3	73*	59*
CSc1nnc(C)c(=O)[nH]1	.	.	0	.	.
CC(Sc1nc(-c2ccccc2)cc(C(F)(F)F)n1)C(=O)N1CCCCC1 (stereo not drawn)	0.5	0.4	-0.85	47	58*
COc1ccc(Cl)cc1N(CC(=O)Nc1ccccc1C(=O)NCc1ccco1)S(C)(=O)=O	0.5	0.5	-1.3	46	51*
SMILES	CYP2C19 act	CYP2C9 activ	PTK2B oligo ant	CYP2C19 inhib	CYP2C9 inhib
COc1ccc(C(=O)N2CCN(c3nc4cc(C)ccc4cc3C#N)CC2)c(OC)c1	1	0.4	1.1	-2	55*
COC(=O)c1cncc(O)c1	0.9	1.2	0.63	6	-23
CCOC(=O)c1sc(NC(=O)COC(=O)Cn2cnc3ccccc32)c(C(=O)OCC)c1C	.	.	0.1	.	.
Cc1ccc2oc(-c3cccc(NC(=O)c4ccc(Br)o4)c3)nc2c1	0.9	0.5	1.3	7	53*
C=CCN(Cc1cc(OC)ccc1OC)S(=O)(=O)N(C)C	0	0.4	0.44	96*	64*
Cc1ccccc1Cn1cc(/C=N/n2cnnc2)c2ccccc21	0.1	0.3	-0.09	91*	74*
OCc1nc2ccccc2n1CCCOc1ccccc1	0.5	1	-0.14	53*	1
Cc1ccc(S(=O)(=O)NC(C)(C)CSc2nnc(N)s2)cc1	0	0.2	0.26	99*	80*
O=C(Cc1ccc(Cl)cc1)Nc1ccc(-c2cc3ccccc3oc2=O)c(Cl)c1	.	.	-1.2	.	.
CCOc1ccc2nc(SCC#N)c(C#N)cc2c1	0.9	0.3	0.01	11	67*
Cc1nn(Cc2ccccc2)c2c1C(c1cccc(Cl)c1)C(C#N)=C(N)O2 (stereo not drawn)	0.1	0.1	-2	85*	91*
O=C(NC1CCCCC1)N(CCO)Cc1cc2cc3c(cc2[nH]c1=O)OCCO3	1	0.5	-0.47	3	53*
CC(C)Cn1[nH]c2c3c(ccc2c1=O)C(=O)c1ccccc1C3=O	0.4	0.2	-0.85	61*	80*
COc1ccc(CNCC(O)(c2ccccc2)c2ccc(Cl)cc2)cc1 (stereo not drawn)	0.2	0.4	1.5	82*	58*
C=CCNC(=S)N/N=C(\C)c1ccccn1	0.7	0.7	0.69	34	27
COc1ccc(C(=O)Nc2nc3ccccc3[nH]2)cc1S(=O)(=O)N1CCCC1	0.9	0.9	-0.39	8	14
CCN1C(=Nc2ccc(Cl)cc2)SC/C1=C\C(=O)OC	0.8	0.9	-0.64	16	9
COc1cccc(N=Nc2c(N)[nH]n3c(=O)cc(-c4ccccc4)nc23)c1	1	0.8	-3.6*	3	22
O=C(NC1CCCCC1)c1ccc(Cn2cc(Cl)cn2)cc1	1	0.7	0.61	-1	27
CCN(CCC(=O)O)c1ccccc1	1	1.1	2.1	0	-9
CN(CC(=O)Nc1c(Cl)cccc1Cl)C(=O)CCCN1C(=O)c2ccccc2C1=O	0.7	0.1	0.08	30	86*
CCCCOc1ccc(C(=O)Nn2cnnc2)cc1	0.1	0.1	0.9	93*	93*
COc1ccc(CNC(=O)c2cc(-c3cccs3)on2)cc1	0.7	0.5	-0.64	29	47
CCn1c(CCNC(=O)c2cccs2)n[nH]c1=S	.	.	0.71	.	.
Cc1scc(C(=O)N/N=C/c2ccc(OCC(C)C)cc2)c1C	0.3	0.2	-0.82	72*	82*
SMILES	CYP2C19 act	CYP2C9 activ	PTK2B oligo ant	CYP2C19 inhib	CYP2C9 inhib
Cc1ccc(Nc2c3c(nc4ncnn24)CCC3)cc1	0.4	0.8	0.92	60*	19
CCOC(=O)CC(=O)Nc1ccc(C)cc1	0.9	0.9	-0.07	11	13
CC(C)N(C(=O)c1ccccc1-c1ccccc1)C(C)C	0.7	0.8	2.1	26	20
CC(C)N1CC(O)=C(c2ccccc2)C1=N	1.1	1	-0.27	-9	3
CCn1c(SCC(=O)Nc2ccc3c(c2)oc2ccccc23)nnc1-c1ccc(N)cc1	0.7	0.2	-2	31	78*
COc1ccc(OCC(=O)Nc2nc3ccccc3[nH]2)cc1	1	1.1	0.17	-5	-7
COc1ccc(-c2csc(NC(C)=O)n2)cc1OC	0.3	0.4	-0.46	68*	65*
